Experiments:
Assay in all cases: PBM binding z-score (relative to random genomic background probes); higher = stronger binding; sequences stand for … in GC…GCGATTGACAGCGTAGAATGAAGG
[1] = system: FXR:RXRa (NR concentration 270 nM, RXRa partner concentration 90 nM)
In short: (§1)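 Custom Agilent 4×180K protein-binding microarrays carried double-stranded probes, each with a 34-nt variable region. These regions held direct-repeat seeds, single-nucleotide variants, half-site ablations and random human genomic background sequences. Ligand-free nuclear receptor dimers were incubated on the arrays for 1 h, antibodies against each partner (one per run) detected binding, and scanned fluorescence was regression-normalized. Binding z-scores take the random background probes as reference.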

[2] = system: LXRa:RXRa (NR concentration 270 nM, RXRa partner concentration 90 nM)
In short: as §1

[3] = system: LXRa homodimer (NR concentration 270 nM)
In short: as §1

[4] = system: LXRb:RXRa (NR concentration 270 nM, RXRa partner concentration 90 nM)
In short: as §1

[5] = system: LXRb homodimer (NR concentration 270 nM)
In short: as §1

[6] = system: PPARa:RXRa (NR concentration 270 nM, RXRa partner concentration 90 nM)
In short: as §1

[7] = system: PPARg:RXRa (NR concentration 180 nM, RXRa partner concentration 90 nM)
In short: as §1

[8] = system: PPARg:RXRa 270nM:90nM, anti-RXR (NR concentration 270 nM, RXRa partner concentration 90 nM)
In short: as §1

[9] = system: PPARg:RXRa 30nM:10nM, anti-RXR (NR concentration 30 nM, RXRa partner concentration 10 nM)
In short: as §1

[10] = system: PPARg:RXRa 90nM:30nM, anti-RXR (NR concentration 90 nM, RXRa partner concentration 30 nM)
In short: as §1

[11] = system: PPARg:RXRa DBDmut IVT, anti-RXR (DBD mutation: RXRa K156A/R161A, NR concentration 270 nM, RXRa partner concentration 90 nM)
In short: as §1

[12] = system: PPARg:RXRa IVT, anti-PPARg (NR concentration 270 nM, RXRa partner concentration 90 nM)
In short: as §1

[13] = system: PPARg DBDmut:RXRa IVT, anti-PPARg (DBD mutation: PPARg1 K132A/R137A, NR concentration 270 nM, RXRa partner concentration 90 nM)
In short: as §1

[14] = system: PPARg DBDmut IVT, anti-PPARg (DBD mutation: PPARg1 K132A/R137A, NR concentration 270 nM)
In short: as §1

[15] = system: PPARg homodimer (NR concentration 180 nM)
In short: as §1

[16] = system: PXR:RXRa (NR concentration 270 nM, RXRa partner concentration 90 nM)
In short: as §1

[17] = system: PXR homodimer (NR concentration 270 nM)
In short: as §1

[18] = system: RARa:RXR (NR concentration 270 nM, RXRa partner concentration 90 nM)
In short: as §1

[19] = system: RARa homodimer (NR concentration 270 nM)
In short: as §1

[20] = system: RARb:RXRa (NR concentration 270 nM, RXRa partner concentration 90 nM)
In short: as §1

Sequence	PBM binding z-score [1]	PBM binding z-score [2]	PBM binding z-score [3]	PBM binding z-score [4]	PBM binding z-score [5]	PBM binding z-score [6]	PBM binding z-score [7]	PBM binding z-score [8]	PBM binding z-score [9]	PBM binding z-score [10]	PBM binding z-score [11]	PBM binding z-score [12]	PBM binding z-score [13]	PBM binding z-score [14]	PBM binding z-score [15]	PBM binding z-score [16]	PBM binding z-score [17]	PBM binding z-score [18]	PBM binding z-score [19]	PBM binding z-score [20]
TAGCCTAGGTCATTCAGGGTCCAGTATAGAAAGC	4.67	4.27	0.918	3.01	0.48	3.74	1.99	2.11	0.487	1.23	1.57	2.74	0.533	0.0908	1.38	3.27	0.324	2.84	-0.0201	3.77
CAGCCTAGGTTAGGGCCAGTATAGGAGGAACGTT	-0.436	-0.473	-0.564	-0.633	-1.42	-0.175	0.211	-0.361	-0.521	-0.278	-0.289	-0.377	-1.05	-1.1	-1.26	-0.636	-0.655	-0.399	-0.834	0.516
GCTCGGAGGACAAGGTCATAGCTTTGTCCGTAGA	4.1	3.71	0.47	2.77	-0.053	4.08	2.43	3.37	0.472	2.08	0.27	1.58	-0.805	-1.25	1.11	3.46	0.287	3.71	-0.351	3.79
CCTAGTTGGACAGGAGGTCACACACCGGATATGA	3.17	3.27	1.86	3.19	0.666	4.11	2.52	2.96	0.938	2.35	0.493	2.64	0.73	0.338	3.06	4.13	1.32	4.3	1.71	3.23
CGCCCAAGGTCAAAGGTCAGTGAAGAGATGACGG	8.13	6.57	3.09	6.44	1.72	7.07	10.1	8.16	7.42	8.6	3.58	5.36	0.645	0.0371	3.28	7.03	1.41	8.49	1.99	6.04
ATCTCTAGGTAACCAAGTTCAGTTAATGCCGAAC	0.988	1.26	1.38	1.11	0.875	1.31	0.806	1.1	0.448	0.659	3.71	3.16	2.02	1.26	1.12	2.19	2.39	1.24	1.3	1.18
CCGACTGGGGCAAGGGTTACCATACTCAGTACGA	0.0555	0.199	-0.283	0.579	-0.86	3.84	8.6	7.56	6.82	7.87	3.17	4.93	-0.628	-1.19	0.0321	0.443	-0.412	1.53	-0.348	1.57
TCTGCTAGGTCAGTTGGTCAGCTAACGAGCTGCC	0.844	0.445	-0.44	0.299	0.673	1.29	0.575	1.83	1.27	1.66	2.77	3.08	-0.303	0.752	0.0124	0.0781	-0.754	0.864	-0.941	3.35
ACTATTAGTTGACTTATGGCAACCGATACGACGC	0.061	0.293	0.179	0.682	0.995	0.117	1.04	0.488	0.748	0.352	0.0133	0.165	1.06	1.08	0.983	0.367	0.358	0.397	1.2	0.351
TCTTGTAGATCAACAGGAGGTGAAGAAAGATCGA	0.155	0.134	-0.343	0.298	-0.585	0.798	-0.0204	1.4	2.7	2.04	1.56	1.14	-0.0745	1.41	-0.39	0.179	-0.438	0.154	-0.0996	0.194
CAAACTAGGTCACCGGACGGTCAAAGTCCGCATG	4.83	4.33	1.97	3.09	0.428	5.37	9.09	7.27	5.34	6.89	8.62	8.82	3.09	1.22	4.69	2.54	0.265	3.73	0.94	4.7
CGAACTAGGTCATTGACAGGACAGTAAATAGTAA	4.05	2.93	0.467	2.31	-0.338	4.66	7.77	6.44	3.43	5.8	8.11	7.89	2.15	1.51	1.72	1.89	0.641	2.43	-0.0635	3.81
TCCTGTAGATCAAGCAGGTTAAGAAAGCCTGAGT	0.115	0.256	-0.387	0.136	-1.12	0.563	-0.537	1.19	2.38	1.42	1.36	-0.00456	0.0504	-0.299	-0.486	0.372	0.0191	0.301	-0.136	0.0343
TCTCCGAGGACACGAAAGGTCAGAGCTCGACATC	3.26	3.9	2.63	3.48	0.562	3.68	1.53	2.82	2.39	2.44	1.67	1.97	0.778	0.343	2.54	4.22	0.558	4.27	0.52	4.47
ATCTCTAGGTAACCAAGTGCAGTGAATGCCGAAC	-0.0336	0.0225	-0.464	-0.183	0.282	-0.0554	0.325	0.259	-0.0021	0.298	3.33	2.57	1.12	0.604	-0.00797	0.128	0.228	0.0514	-0.0338	0.281
CCTGCTAGGTCAATTGTCAGCTAAAGCAGCTCGC	2.8	2	0.111	1.6	0.259	2.77	1.83	2.46	-0.128	1.54	4.15	3.14	-0.356	-0.703	0.436	0.762	-0.49	1.34	-0.799	3.53
TATCCTAGGTCATGCGGGCCAGTATAGTGTCGGC	4.73	5.7	4.76	2.7	2.07	4.14	3.92	3.74	1.55	2.88	3.98	4.97	1.6	1.66	1.75	2.04	0.212	2.76	-0.133	3.9
AGTATTAGTTGACTTAGGGCAACCGATACGACGC	0.048	0.00134	0.42	0.0482	0.3	0.128	0.82	0.435	0.448	0.623	-0.0999	0.548	0.229	1.16	0.56	0.237	0.692	0.353	1	1.12
AATACAGGGTCACTAGGCCAGAGGAGGTACGAAT	5.85	4.93	0.963	3.62	1.31	5.54	8.18	6.63	3.82	5.65	3.99	5.89	1.86	1.11	2.18	2.95	0.559	4.12	0.96	4.17
CCAGACAGGTCAGAAGGTAACTCAGCCTCGATTA	2.82	2.29	0.142	1.7	-0.0467	3.15	1.84	2.26	0.435	1.4	1.41	1.15	-0.393	-1.03	2.19	1.21	0.153	2.1	0.911	3.49
CAAACTAGGTCACAGAGGTCTAAGTCCGTGCGTA	4.42	3.56	0.555	2.13	0.273	5.17	8.49	6.93	5.19	6.98	8.53	8.91	1.68	1.67	0.929	2.54	0.546	2.8	0.421	4.13
ACTAGCAGGCCAAGTTTGGGTCACTCGAACAAAG	0.398	0.0952	-0.533	0.67	-0.727	1.33	0.0973	0.504	-0.62	0.14	1.03	1.36	-0.745	-0.0393	0.399	0.625	-0.591	1.12	-0.754	1.68
GGACCGAGGGCATTCGAGTTGATAGCATGGCGAT	1.26	1.86	-0.0835	0.133	-1.34	0.952	0.4	0.0586	-0.851	-0.483	0.308	0.267	-0.812	-0.98	-0.223	4.17	1.3	0.835	-0.77	1.88
CGTCAAAGTTCAAGGTAACTTAACAGAAAGCAGC	6.07	5.46	2.56	3.35	0.919	4.5	4.23	4.97	1.81	3.84	0.535	1.52	0.657	0.0202	2.33	3.79	2.37	3.17	1.69	4.89
TCGAGTAGGTTACCAATGGGGCTTTCAGCTTTCT	-0.0439	0.131	-1.06	0.62	-0.632	0.836	-0.121	0.803	1.11	0.796	3.39	2.45	-0.964	0.0286	-0.411	-0.0679	-0.767	-0.0921	-1.47	0.762
CCTAATGGGCCATCAGGTCATTGATATCAACGTT	1.58	1.34	1.1	1.48	0.197	2.33	1.5	2.54	0.609	1.98	3.13	3.41	-0.226	0.112	1.81	1.84	0.78	2.18	0.44	2.15
TCTATTAGTTGCTTAGGGCAACCGAAACAGCGGA	0.577	0.582	0.0862	0.602	0.556	0.886	-0.0516	1.87	3.56	2.88	2.15	0.552	0.453	1.28	0.448	0.524	0.123	0.386	0.367	0.946
CGTCCAAGGTCAAAGGTCAGTGCAGAGATGACGG	8.41	7.01	3.67	6.47	1.91	7.1	10.5	9.08	8.16	9.41	3.55	5.49	1.33	1.29	4.31	7.08	2.79	9.23	3.59	5.77
